# Out of some 5,600 compounds screened, about 780 (14%) were called active. About 3% were inconclusive and are not listed. These entries were drawn from the full list. Unmarked numbers belong to inactive results.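 How the source made its calls: active means mean signal decrease across replicates above about 35% based on untreated-well scatter, with enough replicates individually passing (limit read from the data); inconclusive means no rule stated though some were filed; inactive means the rest.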
# Assay: NIH3T3 cell viability loss – cherry-pick, single point, cytotoxicity control for T. cruzi proliferation inhibitor project, confirmation (AID 651742);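 further: 0% = median of neutral control wells and 100% = median of positive control wells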
# Settings: NIH/3T3 viability, CellTiter-Glo ATP luminescence, 90 h; at 8.35 µM; hits give high values
row,Structure (SMILES),cytotoxicity (signal decrease)
1,O=C(Cc1cccnc1)N1CCCCN2[C@@H](CO)[C@H](c3ccc(C#CC4CCCC4)cc3)[C@@H]2C1,23.3%
2,COc1ccc(-c2ccc([C@H]3[C@H](CO)N4CCCCN(C(=O)Cc5ccncc5)C[C@@H]34)cc2)cc1,17.6%
3,COc1ccc(C#Cc2ccc([C@H]3[C@H](CO)N4CCCCN(C(=O)Cc5ccccc5)C[C@@H]34)cc2)cc1,58.2% (active)
4,O=C(Cc1ccccn1)N1CCCCN2[C@@H](CO)[C@@H](c3ccc(C#Cc4ccccc4)cc3)[C@@H]2C1,33.5%
5,C/C=C/c1ccc([C@H]2[C@H](CO)N3CCCCN(C(=O)Cc4ccncc4)C[C@@H]23)cc1,11.1%
